Reference: PubChem BioAssay (EPA / NIEHS)
Calls of active or inactive are those of the source. Rule for the calls: active = hit-call score of the fitted dose curve at least 0.9, where 1 is the maximum; inactive = score below 0.9.

What was measured:
[1] = read-out: Matrix Metallopeptidase 1 (MMP1), MMP1 (gene 4312); assay: BSK_BE3C_MMP1: BioMAP Diversity Plus: BE3C Assay for Matrix Metallopeptidase 1 (MMP1) Biomarker Activity (AID 2283024); conditions: primary human bronchial epithelial cells; actives raise or lower the signal
How it was run: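 Human primary bronchial epithelial cells (BE3C system) dosed for 24 h; MMP-1 quantified by ELISA. Bidirectional fit against DMSO; cytotoxicity tracked in parallel cultures by SRB total-protein staining.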

[2] = BSK_3C_Vis: BioMAP Diversity Plus: 3C Assay for Morphology Visualization (AID 2283025); conditions: primary human endothelial cells (HUVEC);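 note: fitted both ways so gain or loss versus DMSO counts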;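 for AC50: light microscopy image of cell morphology used as background control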
How it was run: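 Human umbilical vein endothelial cell morphology was inspected by light microscopy 24 h after chemical dosing; scored bidirectionally relative to DMSO.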

[3] = read-out: Pselectin, SELP (gene 6403); assay: BSK_4H_Pselectin: BioMAP Diversity Plus: 4H Assay for Pselectin Biomarker Activity (AID 2283026); conditions: primary human endothelial cells (HUVEC); actives raise or lower the signal
How it was run: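 Primary human umbilical vein endothelial cells were treated 24 h, and cell-surface P-selectin was then quantified by ELISA. Bidirectional fit versus DMSO; cytotoxicity checked in parallel cultures by SRB total-protein staining.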

[4] = BSK_4H_SRB: Viability Assessment in the BioMAP Diversity Plus: 4H Assay (AID 2283027); conditions: primary human endothelial cells (HUVEC);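 for AC50: curves fitted both ways versus DMSO so AC50 may be loss or gain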
How it was run: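 Human umbilical vein endothelial cells were dosed with chemical and, after 24 h, fixed with 10% TCA, stained with 0.1% sulforhodamine B, and read at 560 nm to give total protein as a cytotoxicity measure. Bidirectional fitting relative to DMSO control.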

[5] = BSK_BE3C_SRB: Viability Assessment in the BioMAP Diversity Plus: BE3C Assay (AID 2283028); conditions: primary human bronchial epithelial cells;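 for AC50: fitted both ways so AC50 may mark signal gain or loss versus DMSO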
How it was run: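 Human primary bronchial epithelial cells were exposed to test chemicals for 24 h. Total protein in parallel cultures was then measured by staining with 0.1% sulforhodamine B after 10% TCA fixation, with absorbance read at 560 nm. Activity was fitted bidirectionally against DMSO.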

[6] = read-out: Thrombomodulin, THBD (gene 7056); assay: BSK_3C_Thrombomodulin: BioMAP Diversity Plus: 3C Assay for Thrombomodulin Biomarker Activity (AID 2283029); conditions: primary human endothelial cells (HUVEC); actives raise or lower the signal
How it was run: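 Human umbilical vein endothelial cells were exposed to chemicals for 24 h; cell-surface thrombomodulin quantified by ELISA, with bidirectional fitting against DMSO baseline.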

[7] = read-out: Urokinase-type plasminogen activator receptor (uPAR), PLAUR (gene 5329); assay: BSK_4H_uPAR: BioMAP Diversity Plus: 4H Assay for Urokinase-type plasminogen activator receptor (uPAR) Biomarker Activity (AID 2283030); conditions: primary human endothelial cells (HUVEC); actives raise or lower the signal
How it was run: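 Primary human umbilical vein endothelial cells were exposed to chemical for 24 h before cell-surface uPAR was quantified by ELISA. Activity was fitted bidirectionally against the DMSO negative control baseline.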

[8] = read-out: Vascular endothelial growth factor receptor 2 (Homo sapiens) (UniProt P35968); assay: BSK_4H_VEGFRII: BioMAP Diversity Plus: 4H Assay for Vascular endothelial growth factor receptor 2 (VEGFR2) Biomarker Activity (AID 2283031); conditions: primary human endothelial cells (HUVEC); actives raise or lower the signal;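 for AC50: cell-surface VEGFR2 protein level quantified by ELISA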
How it was run: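 Primary human umbilical vein endothelial cells in the BioMAP 4H system were dosed with test chemical, and 24 h later VEGFRII was measured by ELISA. Activity was fitted bidirectionally against DMSO as negative control and baseline.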

[9] = read-out: Vascular cell adhesion molecule 1 (VCAM1), VCAM1 (gene 7412); assay: BSK_4H_VCAM1: BioMAP Diversity Plus: 4H Assay for Vascular cell adhesion molecule 1 (VCAM1) Biomarker Activity (AID 2283033); conditions: primary human endothelial cells (HUVEC); actives raise or lower the signal
How it was run: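 Primary human umbilical vein endothelial cells, 4H stimulation system, treated for 24 h; cell-surface VCAM-1 quantified by ELISA. Bidirectional fitting against DMSO; cytotoxicity tracked by SRB total-protein staining in parallel cultures.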

[10] = read-out: Interferon-gamma inducible Protein 10 (IP10), CXCL10 (gene 3627); assay: BSK_BE3C_IP10: BioMAP Diversity Plus: BE3C Assay for Interferon-gamma inducible Protein 10 (IP10) Biomarker Activity (AID 2283034); conditions: primary human bronchial epithelial cells; actives raise or lower the signal
How it was run: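 Primary human bronchial epithelial cells, with IP-10 measured by ELISA 24 hours after chemical dosing. Bidirectional fit against DMSO; cytotoxicity checked by SRB total protein staining in parallel cultures.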

[11] = read-out: Monokine induced gamma interferon (MIG), CXCL9 (gene 4283); assay: BSK_BE3C_MIG: BioMAP Diversity Plus: BE3C Assay for Monokine induced gamma interferon (MIG) Biomarker Activity (AID 2283035); conditions: primary human bronchial epithelial cells; actives raise or lower the signal
How it was run: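 ELISA read-out of MIG in human lung bronchial epithelial primary cultures, 24 h post-dosing. Bidirectional curve fit vs DMSO baseline.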

[12] = read-out: Transforming growth factor beta 1 (TGFb1), TGFB1 (gene 7040); assay: BSK_BE3C_TGFb1: BioMAP Diversity Plus: BE3C Assay for Transforming growth factor beta 1 (TGFb1) Biomarker Activity (AID 2283036); conditions: primary human bronchial epithelial cells; actives raise or lower the signal
How it was run: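 Primary human bronchial epithelial cells dosed with chemical; TGF-b1 measured by ELISA 24 h after dosing. Bidirectional curve fitting against DMSO negative control; SRB total-protein staining in parallel cultures gauged cytotoxicity.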

[13] = read-out: Plasminogen activator inhibitor-1 (PAI1), SERPINE1 (gene 5054); assay: BSK_BE3C_PAI1: BioMAP Diversity Plus: BE3C Assay for Plasminogen activator inhibitor-1 (PAI1) Biomarker Activity (AID 2283037); conditions: primary human bronchial epithelial cells; actives raise or lower the signal
How it was run: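 Primary human bronchial epithelial cells (BE3C system) exposed 24 h; PAI-1 quantified by ELISA. Parallel sulforhodamine B staining of total protein flags cytotoxicity. Bidirectional fit versus DMSO.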

[14] = read-out: urokinase plasminogen activator (uPA), PLAU (gene 5328); assay: BSK_BE3C_uPA: BioMAP Diversity Plus: BE3C Assay for urokinase plasminogen activator (uPA) Biomarker Activity (AID 2283038); conditions: primary human bronchial epithelial cells; actives raise or lower the signal
How it was run: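 Human primary bronchial epithelial cells were exposed to chemical for 24 h, then uPA levels were measured by ELISA. Responses were fitted bidirectionally against DMSO as negative control and baseline. Parallel SRB staining of total protein gauged overt cytotoxicity.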

[15] = read-out: Urokinase-type plasminogen activator receptor (uPAR), PLAUR (gene 5329); assay: BSK_BE3C_uPAR: BioMAP Diversity Plus: BE3C Assay for Urokinase-type plasminogen activator receptor (uPAR) Biomarker Activity (AID 2283039); conditions: primary human bronchial epithelial cells; actives raise or lower the signal
How it was run: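 Primary human bronchial epithelial cells dosed for 24 h; uPAR quantified by ELISA with bidirectional fitting against DMSO. Overt cytotoxicity assessed in parallel cultures by SRB total-protein staining (0.1% SRB, 560 nm).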

[16] = read-out: Interleukin-6 (IL6), IL6 (gene 3569); assay: BSK_CASM3C_IL6: BioMAP Diversity Plus: CASM3C Assay for Interleukin-6 (IL6) Biomarker Activity for (AID 2283040); conditions: primary human coronary artery smooth muscle cells; actives raise or lower the signal
[17] = read-out: Tissue plasminogen activator (tPA), PLAT (gene 5327); assay: BSK_BE3C_tPA: BioMAP Diversity Plus: BE3C Assay for Tissue plasminogen activator (tPA) Biomarker Activity (AID 2283041); conditions: primary human bronchial epithelial cells; actives raise or lower the signal
How it was run: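 Primary human bronchial epithelial cells in the BE3C system, exposed to compound for 24 h. tPA was quantified by ELISA; DMSO served as baseline, with gain or loss of signal fitted. Cytotoxicity checked in parallel cultures by SRB total-protein staining.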

[18] = read-out: Interleukin-8 (IL8), CXCL8 (gene 3576); assay: BSK_CASM3C_IL8: BioMAP Diversity Plus: CASM3C Assay for Interleukin-8 (IL8) Biomarker Activity (AID 2283042); conditions: primary human coronary artery smooth muscle cells; actives raise or lower the signal;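 note: IL-8 protein level quantified by ELISA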
[19] = read-out: Human Leukocyte Antigen - DR isotype (HLADR), HLA-DRA (gene 3122); assay: BSK_CASM3C_HLADR: BioMAP Diversity Plus: CASM3C Assay for Human Leukocyte Antigen - DR isotype (HLADR) Biomarker Activity (AID 2283043); conditions: primary human coronary artery smooth muscle cells; actives raise or lower the signal;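 note: cell-surface HLA-DR protein level quantified by ELISA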
[20] = read-out: Human Leukocyte Antigen - DR isotype (HLADR), HLA-DRA (gene 3122); assay: BSK_BE3C_HLADR: BioMAP Diversity Plus: BE3C Assay for Human Leukocyte Antigen - DR isotype (HLADR) Biomarker Activity (AID 2283032); conditions: primary human bronchial epithelial cells; actives raise or lower the signal
How it was run: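 Human primary bronchial epithelial cells (BE3C system) exposed to compound for 24 hours; cell-surface HLA-DR measured by ELISA, fitted bidirectionally relative to DMSO. Total protein by SRB in parallel cultures tracked cytotoxicity.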

Measured: AC50

[Cl][Sn]([c]1ccccc1)([c]1ccccc1)[c]1ccccc1
inactive: [8] | [12]
active: [1] 0.36 µM | [2] 0.176 µM | [3] 0.0641 µM | [4] 0.192 µM | [5] 0.146 µM | [6] 5 µM | [7] 0.205 µM | [9] 0.0783 µM | [10] 0.0935 µM | [11] 0.209 µM | [13] 0.992 µM | [14] 0.27 µM | [15] 0.27 µM | [16] 0.726 µM | [17] 0.0792 µM | [18] 0.499 µM | [19] 0.261 µM

CC(C=O)Cc1ccc2c(c1)OCO2 (centres undefined)
not listed: [20]
inactive: all other assays above

Oc1c(Cl)cc(Cl)cc1Cl
inactive: all assays above

Cc1ccccc1OP(=O)(Oc1ccccc1C)Oc1ccccc1C
active: [1] 5.4 µM | [2] 12.5 µM | [3] 8.88 µM | [4] 15.2 µM | [5] 16 µM | [7] 11.7 µM | [8] 9.28 µM | [20] 20 µM | [9] 7.84 µM | [10] 13.3 µM | [13] 11 µM | [16] 8.58 µM | [17] 7.43 µM | [19] 32.9 µM
inactive: [6] | [11] | [14] | [15] | [18]

CCOP(=O)(OCC)OC(=CCl)c1ccc(Cl)cc1Cl
active: [2] 37.4 µM | [3] 35.3 µM | [4] 29.3 µM | [7] 30.8 µM | [8] 28.7 µM | [9] 32 µM | [19] 33.4 µM
not listed: [20]
inactive: all other assays above

Cc1cc(Cl)ccc1OC(C)C(=O)O (centres undefined)
not listed: [12] | [20]
inactive: all other assays above
